# In the supplement of paper PMC13380429:
# A number with no mark means an inactive call.
# Tested on: Vero E6 infected with SARS-CoV-2
# Test: inhibition of SARS-CoV-2 cytopathic effect; higher = more antiviral protection, active = above 15
# Conditions: 48 h
Compound,inhibition of SARS-CoV-2 cytopathic effect (1 nM) [%],inhibition of SARS-CoV-2 cytopathic effect (8.33 nM) [%],inhibition of SARS-CoV-2 cytopathic effect (100 nM) [%],inhibition of SARS-CoV-2 cytopathic effect (833.33 nM) [%],inhibition of SARS-CoV-2 cytopathic effect (10000 nM)
Cc1cn(-c2cc(NC(=O)c3ccc(C)c(Nc4nccc(-c5cccnc5)n4)c3)cc(C(F)(F)F)c2)cn1 [nilotinib],3.96,3.56,3.11,5.24,6.03%
COC(=O)CCC(=O)CN [methyl-aminolevulinate],2.97,2.46,1.49,3.55,5.12%
O=C(O)CCCCC(CCSCc1ccccc1)SCc1ccccc1 (stereo not given),1.25,1.84,3.04,0.34,-0.88%
C[C@@H]1C[C@H]2[C@@H]3C[C@H](F)C4=CC(=O)C=C[C@]4(C)[C@@]3(Cl)[C@@H](O)C[C@]2(C)[C@H]1C(=O)COC(=O)C(C)(C)C [clocortolone-pivalate],0.49,2.86,-2.33,1.18,-2.12%
CCCCN(Cc1ccc(C(=O)NO)cc1)C(=O)Nc1ccccc1 [nexturastat-A],0.96,0.67,-0.8,-3.85,-13.9%
CNC(=O)c1cc(Oc2ccc(NC(=O)Nc3ccc(Cl)c(C(F)(F)F)c3)cc2)ccn1 [sorafenib],-0.83,1.38,2.59,2.85,16.4% (active)
Cc1cc(C(=O)N2Cc3cnn(C)c3Nc3ccccc32)ccc1CNC(=O)N1CCC[C@H]1C(=S)N1CCCN(C)CC1,-0.76,-1.38,-3.62,-1.74,-2.86%
O=C1C(Cl)=C(NCCN2CCOCC2)C(=O)c2ncccc21,-0.37,1.19,1.71,6,-17.2%
Cc1c(Cc2ccc3ccccc3n2)c2cc(F)ccc2n1CC(=O)O,1.64,-0.1,0.44,-1.23,-2.21%
C[C@]12CCC(=O)C=C1CC[C@@H]1[C@@H]2[C@@H](O)C[C@@]2(C)[C@H]1CC[C@]2(O)C(=O)COC(=O)CCC(=O)O [hydrocortisone-hemisuccinate],-3.36,-5.52,-5.26,-3.7,-4.67%
CC(=O)OCC(=O)[C@@]1(O)CC[C@H]2[C@@H]3CCC4=CC(=O)CC[C@]4(C)[C@H]3[C@@H](O)C[C@@]21C [hydrocortisone-acetate],-3.27,-0.84,0.23,-1.92,-0.4%
O=C(OCCN1CCOCC1)C1(c2ccccc2)CCCCC1,3.24,2.9,1.04,4.21,1.59%
CO[C@H]1[C@H](O)[C@@H](O)[C@@H](O)[C@H](O)[C@@H]1O [pinitol],0.84,-0.26,-2.68,-0.47,1.55%
N=C(N)NCCSSCCNC(=N)N [guanidinoethyldisulfide-bicarbonate],-2.83,-2.77,-1.91,-2.43,-5.27%
O=P(O)(O)CN(CCN(CP(=O)(O)O)CP(=O)(O)O)CP(=O)(O)O,-3.44,0.56,-0.33,2.43,-1.39%
CCCCc1nc(-c2ccc(OCCCN(CC)CC)cc2)cn1-c1ccc(Oc2ccc(Cl)cc2)cc1 [azeliragon],0.74,-0.49,1.43,1.68,-13.2%
O=C(O)c1cccnc1 [niacin],1.07,0.1,0.52,0.71,4.53%
Oc1ccc2c3c1O[C@H]1c4c(c5ccccc5n4Cc4ccccc4)C[C@@]4(O)[C@@H](C2)N(CC2CC2)CC[C@]314 [N-benzylnaltrindole],0.62,0.67,2.73,-0.06,34% (active)
